Inconclusive results are not listed. Active and inactive are the calls of the source. How the source made its calls: active means hit-call score of the fitted dose curve at least 0.9, where 1 is the maximum; inconclusive means response in the unintended direction; inactive means score below 0.9.
Target: human Retinoic Acid Receptor beta (RARb), RARB (gene 5915) (UniProt P10826)
Assay: ATG_RARb_TRANS: Attagene TRANS-FACTORIAL HepG2 Assay for human Retinoic Acid Receptor beta (AID 2283004)
Description: ATG_TRANS is a cell-based, multiplexed-readout assay that uses HepG2, a human liver cell line, with measurements taken at 24 hours after chemical dosing in a 24-well plate.ATG_RARb_TRANS is one of 30 assay component(s) measured or calculated from the ATG_TRANS assay. It is designed to make measurements of mRNA induction, a form of inducible reporter, as detected with fluorescence intensity signals by Reverse transcription polymerase chain reaction (RT-PCR) and Capillary electrophoresis technology.Data from the assay component ATG_RARb_TRANS was analyzed into 1 assay endpoint. This assay endpoint, ATG_RARb_TRANS, was analyzed in the positive analysis fitting direction relative to DMSO as the negative control and baseline of activity. Using a type of inducible reporter, measures of mRNA for gain-of-signal activity can be used to understand the reporter gene at the transcription factor-level as they relate to the gene RARB. Furthermore, this assay endpoint can be referred to as a primary readout, because this assay has produced multiple assay endpoints where this one serves a reporter gene function. To generalize the intended target to other relatable targets, this assay endpoint is annotated to the nuclear receptor intended target family, where the subfamily is non-steroidal.
Human liver HepG2 cells are transiently transfected with multiple reporter transcription units (MRTUs) in 6-well plates using FuGene 6 reagent (Roche; 3 ml FuGene/1 mg DNA). The MRTU constructs are regulated by a cis-regulating element (promoter). […] A major difference between the CIS and TRANS system is that in CIS activities of endogenous TFs are measured, whereas the TRANS assay evaluates changes in activities of exogenous, chimeric NR-Gal4 proteins. […] At the end of 24 hour incubation, total RNA was isolated using TriZol reagent (Invitrogen). The isolated RNA is then reverse-transcribed using oligo(dT) primer and Mo-MLV reverse transcriptase (Invitrogen) with DNAse I (Ambion) treatment for 30 min. The one-tenth of the produced cDNA was amplified by PCR using Taq DNA polymerase (Invitrogen) and two reporter sequence-specific primers. The PCR products were fluorescently labeled by primer extension with 6-arboxyfluorescein (6-FAM) 5'-labeled reporter sequence-specific primer (2 min at 95 C, 20 s at 68 C and 10 min at 72 C) and these products were digested with 5U of HpaI (New England Biolabs) for 2h at 37 C. The fragments were purified using Qiaquick PCR columns (Qiagen), analyzed on an ABI 3130xL genetic analyzer (Applied Biosystems) with peak positions identified by using a set of X-rhodamine (ROX)-labeled MapMarker1000 molecular weight standards (BioVentures). The raw capillary electrophoresis data was processed using Attagraph software (Attagene).

Sequence of human Retinoic Acid Receptor beta (RARb), RARB (gene 5915) (P10826 whole entry, looked up): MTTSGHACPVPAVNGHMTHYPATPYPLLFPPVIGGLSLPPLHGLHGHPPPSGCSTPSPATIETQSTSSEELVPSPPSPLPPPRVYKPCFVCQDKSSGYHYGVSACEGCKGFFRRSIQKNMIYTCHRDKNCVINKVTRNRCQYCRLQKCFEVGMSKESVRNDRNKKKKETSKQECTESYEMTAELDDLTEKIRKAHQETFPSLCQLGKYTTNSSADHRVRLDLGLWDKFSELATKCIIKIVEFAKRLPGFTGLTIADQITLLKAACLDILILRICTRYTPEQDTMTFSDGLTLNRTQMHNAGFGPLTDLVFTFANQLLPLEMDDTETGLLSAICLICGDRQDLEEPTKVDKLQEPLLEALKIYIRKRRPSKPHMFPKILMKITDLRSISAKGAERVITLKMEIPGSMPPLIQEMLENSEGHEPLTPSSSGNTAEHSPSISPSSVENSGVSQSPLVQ

outcome, inactive:
Cc1oc2c(NC(=O)c3c(Cl)cccc3Cl)cccc2c1C(C)(C)O
Clc1cc(Cl)c2c(c1)N=C1CCCCCN1C2
CC(C)(c1cc(Br)c(O)c(Br)c1)c1cc(Br)c(O)c(Br)c1
O=C(Nc1ccc(Cl)cc1)Nc1ccc(Cl)c(Cl)c1
CC[C@H](NC(=O)c1cc(F)ccc1NS(=O)(=O)c1cccc2cccnc12)c1ccccc1
CCCCCCCCN(C)CCCCCCCC
O=C(OCCCCCCOC(=O)c1ccccc1)c1ccccc1
Cc1cc2c(cc1C(F)(F)F)N(C(=O)Nc1ccc(Oc3cccnc3C)nc1)CC2
O=C(O)Cc1cc(I)c(Oc2ccc(O)c(I)c2)c(I)c1
CC(C)(O)c1ccc(CNC(=O)c2cccnc2Oc2ccc3nonc3c2)cc1
CCCCCCCCCCCCO
Cc1ccc(C(C)C)cc1
CCCCCCCC[Si](OCC)(OCC)OCC
O=C(O)c1ccccc1-n1cc(C(=O)O)c(=O)c2cc(Nc3c(F)cc(F)cc3Cl)c(Cl)cc21
CC(O)CC(C)(C)O (stereo not drawn)
c1ccc2ccccc2c1
C[C@]12CC[C@@H]3c4ccc(O)cc4CC[C@H]3[C@@H]1CC[C@H]2O
CC/C(=C(/CC)c1ccc(O)cc1)c1ccc(O)cc1
O=C1CCC(C2CCCCC2)CC1
OCCO
CC[C@@H]1C[C@H](N(Cc2cc(C(F)(F)F)cc(C(F)(F)F)c2)C(C)=O)c2cc(C(F)(F)F)ccc2N1C(=O)OC(C)C
CC(C)(C)c1cc(/C=C2\SC(N)=NC2=O)cc(C(C)(C)C)c1O
CCCC(=O)OCCC(C)C
CCCCCCCCOC(=O)c1cc(O)c(O)c(O)c1
CO[C@H]1/C=C/O[C@@]2(C)Oc3c(C)c(O)c4c(O)c(c(/C=N/N5CCN(C)CC5)c(O)c4c3C2=O)NC(=O)/C(C)=C\C=C\[C@H](C)[C@H](O)[C@@H](C)[C@@H](O)[C@@H](C)[C@H](OC(C)=O)[C@@H]1C
CN(C)c1ccc(C(=C2C=CC(=[N+](C)C)C=C2)c2ccc(N(C)C)cc2)cc1
CC1=CC(=O)/C(=C(/C)O)C(=O)O1
CCCCCCCCOc1ccc(C(=O)c2ccccc2)c(O)c1

Reference: PubChem BioAssay (EPA / NIEHS)
